High-throughput results deposited in PubChem BioAssay by National Center for Advancing Translational Sciences (NCATS).
In the library only some 11% were active in any assay of this set; here they are far more common.
HP1b binding inh: inhibitors of HP1-beta chromodomain binding to methylated histone tails | P83916 | AID 540317 | Potency, µM (series often up to 114 µM), for inactives: top-dose activity change, negative = inhibition, usual class: inhibitors | AlphaScreen HP1-beta / biotin-H3K9me3 peptide binding | 390,000 compounds, 0.56% hits; note: nearly all actives have a fitted effect of over 70% in size
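HP1-beta protein (50 nM final) preincubated 30 min at room temperature with biotinylated H3(1-18)K9me3 peptide (50 nM) in PBS pH 7.4, 0.01% Tween-20, then compound added for 30 min. AlphaScreen streptavidin donor/nickel chelate acceptor beads (10 ug/mL final), 30 min dark, luminescence read.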
L3MBTL1 inh: inhibitors of human L3MBTL1 | Q9Y468 | 230,000 compounds, 0.66% hits | Potency, µM (doses to about 57.1 µM), without a hit: at the top dose activity, negative = inhibition, actives largely listed as inhibitors | AID 485360 | AlphaScreen L3MBTL1–H3K9me1 peptide binding; note: % is set by controls: 0 for no effect and ±100 for the full control effect; nearly all actives have a fitted effect of over 60% in size
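Read-out is AlphaScreen signal from streptavidin donor and nickel chelate acceptor beads (10 ug/mL final each) bridging L3MBTL1 (50 nM) and biotinylated K9-monomethylated H3(1-15) peptide (75 nM), after 30 min compound exposure at room temperature.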
G9a inh: blocks human histone lysine methyltransferase G9a | AID 504332 | 350,000 compounds, 8.8% hits | Q96KQ7 | Potency, µM (series often up to 102 µM), inactives show at the top dose activity, negative = inhibition, actives largely listed as inhibitors | G9a H3K9 monomethylation, AlphaScreen, 2 h; note: % is set by controls: 0 for no effect and ±100 for the full control effect; nearly all actives have a fitted effect of over 75% in size
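G9a (20 nM) was preincubated 15 min with compound, then reacted 2 h at room temperature with 500 nM biotin-H3K9 peptide and 20 µM SAM. Monomethyl-H3K9 detected by AlphaScreen using anti-H3K9me1 antibody.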
JMJD2A Tudor inh: inhibitors of human JMJD2A Tudor domain. O75164. AlphaScreen JMJD2A-Tudor / H3K4me3 peptide binding. Potency, µM (titrated, usually from 114 µM), for inactives: top-dose activity change, negative = inhibition, hits mostly inhibitors. 390,000 compounds, 4.4% hits. AID 504339; note: % is set by controls: 0 for no effect and ±100 for the full control effect; nearly all actives have a fitted effect of over 50% in size
Target sequence (O75164 whole entry, looked up, the tested form may be a part): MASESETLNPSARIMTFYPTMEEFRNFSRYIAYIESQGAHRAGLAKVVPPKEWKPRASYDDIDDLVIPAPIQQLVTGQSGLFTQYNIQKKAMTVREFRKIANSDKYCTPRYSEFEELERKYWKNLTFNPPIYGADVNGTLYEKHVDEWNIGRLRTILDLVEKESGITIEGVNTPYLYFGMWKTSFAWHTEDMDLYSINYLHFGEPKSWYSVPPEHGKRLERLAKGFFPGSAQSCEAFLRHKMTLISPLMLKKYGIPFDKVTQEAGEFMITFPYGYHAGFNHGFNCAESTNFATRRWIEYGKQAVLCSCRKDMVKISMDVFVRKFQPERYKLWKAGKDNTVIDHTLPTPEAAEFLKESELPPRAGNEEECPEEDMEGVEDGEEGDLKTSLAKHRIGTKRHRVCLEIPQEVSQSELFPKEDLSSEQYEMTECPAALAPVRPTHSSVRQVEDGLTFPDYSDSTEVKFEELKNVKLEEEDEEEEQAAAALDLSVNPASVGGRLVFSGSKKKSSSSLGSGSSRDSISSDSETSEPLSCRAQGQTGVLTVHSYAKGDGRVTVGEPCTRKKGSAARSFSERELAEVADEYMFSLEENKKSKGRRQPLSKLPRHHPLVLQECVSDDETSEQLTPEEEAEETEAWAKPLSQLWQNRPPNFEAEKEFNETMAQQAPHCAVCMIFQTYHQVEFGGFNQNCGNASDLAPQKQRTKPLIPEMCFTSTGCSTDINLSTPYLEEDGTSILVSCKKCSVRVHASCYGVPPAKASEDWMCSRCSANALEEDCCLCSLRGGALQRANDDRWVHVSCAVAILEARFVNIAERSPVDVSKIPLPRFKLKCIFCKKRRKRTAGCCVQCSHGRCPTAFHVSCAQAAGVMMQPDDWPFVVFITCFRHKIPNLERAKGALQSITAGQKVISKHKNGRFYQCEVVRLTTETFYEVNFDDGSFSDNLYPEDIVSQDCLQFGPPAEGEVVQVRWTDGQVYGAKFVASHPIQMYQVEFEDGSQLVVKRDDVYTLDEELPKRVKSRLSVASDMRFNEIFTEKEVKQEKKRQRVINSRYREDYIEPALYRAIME
BAZ2B inh: inhibitors of human BAZ2B bromodomain; Potency, µM (doses to about 114 µM), for inactives: at the top dose activity change, negative = inhibition, most hits filed as inhibitors; 360,000 compounds, 4.4% hits; Q9UIF8; AlphaScreen BAZ2B-H3K14Ac peptide displacement; note: % is set by controls: 0 for no effect and ±100 for the full control effect; nearly all actives have a fitted effect of over 60% in size
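AlphaScreen luminescence quantifies BAZ2B engagement of H3K14Ac peptide; the protein and biotinylated peptide are both at 50 nM final, buffer PBS pH 7.4 with 0.01% Tween-20, all steps at room temperature.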
* = called active by the depositor; ? = inconclusive; . = no result shown; [ ] = remark or other dose. Calls come from the whole dose curve; as a rule, active = well fitted inhibition curve with a large enough effect; inconclusive = small, poorly fitted or top-dose-only effect; inactive = no such curve, though single readings can be large or run the other way. Potency is the fitted concentration of half-maximal effect.

SMILES	HP1b binding inh	L3MBTL1 inh	G9a inh	JMJD2A Tudor inh	BAZ2B inh
COc1ccc(N2CCN(CCCNC(=O)Cn3c(-c4cccs4)cc4ccccc43)CC2)cc1	-30.6%	.	10µM*	17.8µM*	?
COc1cccc(N2C(=O)C(CC(=O)Nc3ccc(Cl)cc3)N(Cc3ccc4c(c3)OCO4)C2=O)c1 (centres undefined)	11.4%	.	5.6%[59 µM]	-24.8%	-18.4%
Brc1ccc(-c2nc3ncccn3c2NC2CCCCC2)o1	?	.	10µM*	-33.9%[57.1 µM]	-32.9%
CCc1cccc(NC(=O)CSc2ncc3c(n2)-c2cc(Cl)ccc2N(C)S3(=O)=O)c1	-5.2%	.	-5.6%[59 µM]	-15.6%	0.2%
Cc1ccc(/C=C2\CCCC3=C2NC(=S)NC3c2ccc(C)cc2)cc1 (centres undefined)	-14.8%	-5.6%	8.91µM*	?	?
COC(=O)C1=C(C)N(C)C(=O)/C1=C\c1ccco1	-7.3%	-7.5%	-7.7%[59 µM]	-21.9%	?
CCOC(=O)c1sc(NC(=O)COc2ccc3c(c2)OCO3)nc1C	43.5%	.	39.8µM*	1.4%	-2.1%
O=C(C[C@H]1C[C@H](C(=O)N2CCCCC2)[C@@]2(CCc3ccccc3)c3[nH]c4ccc(Cl)cc4c3CCN2C1=O)NCCCn1ccnc1	-23.4%	-26.4%	.	35.5µM*	.
CCOC(=O)CSc1nnc(-c2ccc3ncccc3c2)n1C	47.0%	.	-13.6%	5.3%	-37.8%
COc1ccc(S(=O)(=O)N2CCC(N3CCN(Cc4ccccc4)C(=O)C3=O)CC2)cc1	19.6%	.	-2.7%[59 µM]	79.4µM*	-0.3%
Cc1ccc(S(=O)(=O)Nc2ccc(S(=O)(=O)Nc3cc(C)nc(C)n3)cc2)cc1	40.9%	3.7%	10µM*	1.4%	?
COC(=O)c1[nH]c2cccc(OC)c2c1NC(=O)CCN1CCN(c2cccc(Cl)c2)CC1	.	-3.4%	50.1µM*	.	-38.8%
Cc1cccc(/N=C/c2sc3ccccc3c2O)n1	?	-13.9%	31.6µM*	?	?
CCCN1CCC(=NNc2ccc(S(N)(=O)=O)cc2[N+](=O)[O-])CC1	0.5%	-6.4%	14.1µM*	-25.3%	-22.6%
CCOc1cc(NC(=O)c2ccccn2)c(OCC)cc1NC(=O)c1ccccc1	55.3%	13.8%	-1.6%	0.7%	-0.8%
COc1ccc(C(=O)COC(=O)c2ccccc2NS(=O)(=O)c2ccc(O)c([N+](=O)[O-])c2)cc1	-28.9%	-27.1%	?	?	56.2µM*
CCN(Cc1ccccc1)Cc1c(O)ccc2oc(C)c(C(=O)Nc3ccccc3C)c12	-2.5%	.	?	-29.2%	-22.6%
COc1ccc(CCNC(=O)Cn2ncc3c(C)n(Cc4ccccc4F)c(C)c3c2=O)cc1OC	6.3%	.	11.8%[59 µM]	-25.8%	-1.5%
C=CCc1cc(C)ccc1OCCOCCC(C(=O)OCC)C(=O)OCC	88.1%	114.1%	55.0%[59 µM]	8.4%	172.3%
CCc1cccc(CC)c1NC(=O)C(Cc1ccccc1)NS(=O)(=O)c1cccc2nsnc12 (centres undefined)	11.1%	.	?	-29.3%	.
CC(=O)c1cccc(NCC(=O)c2ccc(C)c([N+](=O)[O-])c2)c1	74.2%	.	35.5µM*	-28.2%	-20.6%
CC(O)CSc1nc2c(c(=O)[nH]c(=O)n2C)n1Cc1ccccc1Cl (centres undefined)	2.0%	4.8%	44.7µM*	-13.0%	1.6%
CC(C)C(C(=O)Nc1sc2c(c1C#N)CCCCC2)N1C(=O)c2ccccc2C1=O (centres undefined)	11.4%	-5.1%	?	-28.3%	50.1µM*
COc1ccc(N2CCN(C3CCCN(C(=O)c4cccc(C)n4)C3)CC2)cc1 (centres undefined)	13.6%	.	50.1µM*	2.9%	-1.9%
Cc1ccsc1/C=N/NC(=O)Cc1ccc([N+](=O)[O-])cc1	34.8%	.	.	0.3%	.
SMILES	HP1b binding inh	L3MBTL1 inh	G9a inh	JMJD2A Tudor inh	BAZ2B inh
Cc1cccc(CN2CCCC(C(=O)c3ccc4c5c(cccc35)CC4)C2)n1 (centres undefined)	10.2%	?	?	?	?
Cc1ccc(S(=O)(=O)c2ccc([N+](=O)[O-])cn2)cc1	5.7%[57 µM]	.	39.8µM*	-28.8%	?
Cn1c(=O)n(CCOc2ccc([N+](=O)[O-])cc2)c2ccccc21	14.4%	3.2%	-6.7%[12.7 µM]	-17.8%	-7.8%
COc1cc(/C=N/N2CCN(Cc3ccc(Cl)cc3)CC2)ccc1OC(C)=O	?	-22.4%	.	44.7µM*	56.2µM*
Cn1c(N)c(C(=O)COC(=O)c2ccccn2)c(=O)n(C)c1=O	1.9%	-2.2%	20µM*	79.4µM*	79.4µM*
COc1cccc(-c2nc(S(=O)(=O)c3ccc(Cl)cc3)c(NCc3ccccc3)o2)c1	-2.3%	.	-33.9%[59 µM]	-24.7%	-27.4%
CCN(CCNCC(O)COCc1ccc(Cl)cc1)c1cccc(C)c1 (centres undefined)	39.8µM*	-20.3%	7.94µM*	0.891µM*	20µM*
COc1cccc(-c2nc(N3CCCCC3C)c3ccccc3n2)c1O (centres undefined)	-35.8%	-7.3%	44.7µM*	39.8µM*	?
CSc1ccc2c(c1)C(N1CCN(C)CC1)Cc1ccc(F)cc1S2 (centres undefined)	-16.9%	.	.	?	.
CCOC(=O)COn1c(=O)c(-c2ccco2)[n+]([O-])c2ccccc21	9.1%	?	10µM*	-22.3%	?
CN1CCc2c(sc(NC(=O)c3ccc(S(=O)(=O)N4CCOCC4)cc3)c2C(N)=O)C1	20.2%	-0.8%	39.8µM*	-27.2%	1.3%
CC(C(=O)Nc1ccc2c(c1)OCO2)N1CCC(N2CCCCC2)CC1 (centres undefined)	-25.7%	-8.7%	?	25.1µM*	50.1µM*
CCN(C(=O)CCc1nc(-c2ccc(C)cc2)no1)c1cccc(C(F)(F)F)c1	57.6%	.	48.0%[59 µM]	15.1%	37.4%
CCNC(=O)c1cnc2sc(N3CCCCCC3)nn2c1=O	27.3%	.	4.3%[59 µM]	-9.0%	-11.5%
CCCOC(=O)C1[C@H]2C(=O)N(Cc3ccco3)C[C@]23C=C[C@H]1O3 (some centres undefined)	37.6%	-1.8%	50.1µM*	-18.0%	9.8%
Cn1c(C(=O)NCc2ccco2)cc2c(=O)[nH]c3ccccc3c21	46.9%	-3.4%	-0.7%[59 µM]	100µM*	-7.7%
Cc1nnc(NC(=O)c2cc3ccccc3o2)s1	-3.3%	.	25.6%	-16.4%	-17.3%
O=Nc1c(-c2c(O)[nH]c3ccccc23)[nH]c2ccccc12	.	.	8.91µM*	.	.
CCOC(=O)N1CCN(Cc2nc3cc(NC(=O)C(C)C)ccc3n2C(C)C)CC1	33.6%	.	1.1%[59 µM]	-19.2%	-3.0%
CCN(CC)S(=O)(=O)c1ccc(N2CCCCC2)c(NC(=O)C2CCN(C(=O)c3ccc(F)cc3)CC2)c1	-19.5%	-9.7%	-13.8%[12.7 µM]	-23.1%	-4.4%
Cc1ccc(CNC(=O)CN(c2ccc(Cl)cc2Cl)S(=O)(=O)c2ccccc2)cc1	35.5%	.	-27.1%[59 µM]	-4.1%	-7.3%
COc1ccc(/C=C/C(=O)NCCc2ccc(S(N)(=O)=O)cc2)cc1	54.3%	4.1%	-6.6%[59 µM]	9.2%	-17.9%
CCN(CC)C(=O)[C@H]1C[C@H](CC(=O)NCCCn2ccnc2)C(=O)N2CCc3c([nH]c4cc(-c5ccco5)ccc34)[C@]12C	-7.6%	-18.1%	.	?	.
